Measured values published in PubChem BioAssay (NCATS).
Where “and” joins values, the source holds several entries; their conditions need not be identical. Equal entries are not always repeated. Inconclusive results are not listed. A call without a number means that no potency is given here. Calls of active or inactive are those of the source. Unless noted, calls come from the whole dose curve; as a rule, active = well fitted curve in the direction sought with a large enough effect; inconclusive = small, poorly fitted or top-dose-only effect, or another doubt; inactive = no such curve, though single readings can be large; an effect the other way counts as inactive or inconclusive.

Columns and labels:
[1] = qHTS Assay for Lipid Storage Modulators (AID 1519; calls by dose curve); conditions: Drosophila S3 cells, BODIPY lipid droplet/cell ratio, laser cytometry, cells loaded with oleic acid; for activity change, negative = inhibition: at 57.5 µM (top of the series)
In short: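 Cells seeded at 5,000 per well were treated with compounds over a concentration series and loaded with oleic acid (400 uM, as added). Lipid droplet fluorescence (488 nm excitation, 500-530 nm channel) was read by laser-scanning cytometry and normalized to 20 uM Triacsin C.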

[2] = molecular target: DNA repair nuclease/redox regulator APEX1 (Homo sapiens) (UniProt P27695); test: qHTS Validation Assay for Inhibitors of the Human Apurinic/apyrimidinic Endonuclease 1 (APE1) (AID 1705;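 note: TAMRA fluorescence gain over two minutes as APE1 cuts a quenched THF abasic duplex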); conditions: purified APE1 endonuclease activity, fluorescence, titration; series mostly up to 57.1 µM
Sequence of DNA repair nuclease/redox regulator APEX1 (Homo sapiens) (P27695 whole entry, looked up): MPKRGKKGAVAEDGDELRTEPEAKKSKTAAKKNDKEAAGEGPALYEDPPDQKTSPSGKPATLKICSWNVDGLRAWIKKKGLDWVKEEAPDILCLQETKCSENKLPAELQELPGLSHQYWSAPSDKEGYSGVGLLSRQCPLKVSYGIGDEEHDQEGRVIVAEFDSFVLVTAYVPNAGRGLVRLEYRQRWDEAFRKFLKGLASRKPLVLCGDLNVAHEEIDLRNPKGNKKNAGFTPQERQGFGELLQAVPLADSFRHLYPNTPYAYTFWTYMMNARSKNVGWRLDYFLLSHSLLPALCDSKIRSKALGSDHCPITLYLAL
In short: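 Endonuclease activity of human APE1 is followed as dequenching when the enzyme incises a tetrahydrofuran abasic site in a short duplex labelled 5'-TAMRA/3'-BHQ-2 (50 nM final), after 15 min enzyme–compound preincubation at room temperature.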

[3] = qHTS for differential inhibitors of proliferation of Plasmodium falciparum line 7G8 (AID 1815); conditions: Plasmodium falciparum 7G8 proliferation inhibition; series mostly up to 28.7 µM;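 note: parasite growth measured after three days of incubation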; note: potency is the fitted concentration of half-maximal effect
[4] = qHTS for differential inhibitors of proliferation of Plasmodium falciparum line GB4 (AID 1816); conditions: Potency: Plasmodium falciparum GB4 proliferation inhibition; series mostly up to 28.7 µM;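 note: parasite growth measured after 72 h incubation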; note: potency is the fitted concentration of half-maximal effect
[5] = qHTS for differential inhibitors of proliferation of Plasmodium falciparum line 3D7 (AID 1876); note: potency is the fitted concentration of half-maximal effect; conditions: P. falciparum 3D7 proliferation inhibition; series mostly up to 28.7 µM
[6] = qHTS for differential inhibitors of proliferation of Plasmodium falciparum line D10 (AID 1877); conditions: series mostly up to 28.7 µM;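 note: parasites grown with compound for 72 h before DNA staining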; note: potency is the fitted concentration of half-maximal effect
[7] = qHTS for differential inhibitors of proliferation of Plasmodium falciparum line Dd2 (AID 1882); conditions: Potency: Plasmodium falciparum Dd2 proliferation inhibition; series mostly up to 28.7 µM;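 note: compound exposure of 72 h on infected erythrocytes; nearly all actives have a fitted effect of over 65% in size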
In short: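 SYBR Green I DNA fluorescence read-out, ex 485/em 535 nm. Signals were normalized to 0.29 uM artemisinin and DMSO wells, then corrected using vehicle-only plates flanking each stack. Parasite growth ran 72 h in erythrocytes before lysis.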

[8] = qHTS Assay for Modulators of Human Peripheral Myelin Protein 22 (PMP22) Expression/Activity (AID 1967; active = well fitted curve in the direction sought with a large enough effect in the signal ratio; the % refers to the signal ratio); conditions: Cell-based PMP22 reporter, dual-color luciferase ratio, 0% = compound-free control cells, mouse Pmp22 promoter in mouse Schwann cells; series mostly up to 115 µM
In short: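 Quantitative HTS in a mouse Schwann cell line expressing dual click beetle luciferases: Pmp22 promoter (green) and control EF-alpha promoter (red). After 24h treatment, corrected green/red signal ratio gave %Activity relative to untreated cells.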

[9] = molecular target: Ferritin light chain (Equus caballus) (UniProt P02791); test: qHTS Validation Assay for Identification of Novel General Anesthetics (AID 2323); conditions: horse apoferritin, anesthetic-site fluorescent probe displacement; series mostly up to 76.9 µM
Sequence of Ferritin light chain (Equus caballus) (P02791 2-175 limits assumed): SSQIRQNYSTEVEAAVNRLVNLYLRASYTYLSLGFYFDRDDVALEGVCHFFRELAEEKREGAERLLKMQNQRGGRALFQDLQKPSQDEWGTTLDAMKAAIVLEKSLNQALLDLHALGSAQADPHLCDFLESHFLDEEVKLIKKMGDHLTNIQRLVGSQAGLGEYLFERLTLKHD
In short: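 Apoferritin from horse spleen (10 uM) was mixed with 1-aminoanthracene at 50% saturation in PBS, then compounds were added. After 10 min at room temperature, fluorescence was read (ex 380 nm, em 535 nm) and normalized to free-probe and complex controls.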

[10] = molecular target: ATP-dependent DNA helicase Q1 (Homo sapiens) (UniProt P46063); test: qHTS Validation Assay for Inhibitors of RecQ-Like Dna Helicase 1 (RECQ1) (AID 2353); conditions: recombinant RECQ1 helicase DNA unwinding assay; series mostly up to 25.6 µM
Sequence of ATP-dependent DNA helicase Q1 (Homo sapiens) (P46063 whole entry, looked up): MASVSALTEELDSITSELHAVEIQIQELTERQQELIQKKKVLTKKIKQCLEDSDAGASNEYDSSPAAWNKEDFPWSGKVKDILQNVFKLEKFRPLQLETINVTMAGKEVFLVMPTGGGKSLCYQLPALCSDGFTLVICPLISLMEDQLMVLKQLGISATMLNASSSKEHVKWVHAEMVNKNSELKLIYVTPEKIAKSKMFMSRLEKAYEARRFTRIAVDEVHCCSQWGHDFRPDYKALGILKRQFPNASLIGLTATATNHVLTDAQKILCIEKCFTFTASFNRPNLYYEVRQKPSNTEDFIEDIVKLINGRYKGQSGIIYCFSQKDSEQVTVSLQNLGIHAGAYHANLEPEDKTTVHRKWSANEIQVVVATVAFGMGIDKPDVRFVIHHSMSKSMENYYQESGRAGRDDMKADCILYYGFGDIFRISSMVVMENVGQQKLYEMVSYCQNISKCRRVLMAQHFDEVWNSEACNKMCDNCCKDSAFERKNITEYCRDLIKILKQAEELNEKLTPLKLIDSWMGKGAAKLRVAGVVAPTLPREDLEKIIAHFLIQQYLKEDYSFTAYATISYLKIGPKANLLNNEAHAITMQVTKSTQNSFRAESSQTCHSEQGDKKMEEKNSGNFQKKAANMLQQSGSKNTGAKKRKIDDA
In short: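 50 nM RECQ1T1 preincubated 15 min with compound in Tris pH 8.0 buffer with MgCl2, DTT, Tween-20 and 2.5 ug/ml poly(dI-dC); started with 200 nM TAMRA/BHQ-2 forked duplex and 2 mM ATP. Unwinding read as fluorescence (525/598 nm), two reads 2 h apart.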

[11] = Cytometric Cell-Based qHTS for Inhibitors of the mTORC1 Signaling Pathway in MEF (Tsc2-/-, p53-/-) Cells (AID 2660); conditions: mTORC1 pathway cytometry; series mostly up to 38.3 µM;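 note: percent of cells above a phospho-rpS6 to PI ratio cutoff in each well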
In short: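 Immunofluorescence qHTS of rpS6 Ser235/236 phosphorylation: MEFs (Tsc2-/-, p53-/-) treated 24 h, 37 C, in DMEM + 10% FBS. Alexa-488 signal normalized to PI count, referenced to rapamycin (7.5 nM) and DMSO; PI cell number recorded for viability.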

[12] = High Content Imaging Cell-Based qHTS for Inhibitors of the mTORC1 Signaling Pathway in MEF (Tsc2-/-, p53-/-) Cells (AID 2666); conditions: series mostly up to 38.3 µM;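 note: percent of cells scored positive for phospho-rpS6 Ser235/236 immunostaining by imaging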
In short: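 Phospho-rpS6 (Ser235/236) immunofluorescence, normalized and scored as % positive cells using rapamycin and DMSO controls, was read in empty-vector Tsc2-/-, p53-/- MEFs after 24 h compound exposure at 37 C; propidium iodide counted cells.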

[13] = molecular target: Endonuclease 4 (Escherichia coli (strain K12)) (UniProt P0A6C1); test: Counterscreen for APE1 Inhibitors: qHTS Validation Assay for Inhibitors of Endonuclease IV (AID 1708); conditions: E. coli endonuclease IV, DNA cleavage fluorescence; series mostly up to 57.1 µM
In short: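 Cleavage of a quenched abasic-site DNA duplex (50 nM, 5'-TAMRA, 3'-BHQ-2) by 2 nM enzyme is followed as fluorescence increase. Compounds are preincubated with enzyme 15 min at room temperature before substrate addition.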

[14] = qHTS for differential inhibitors of proliferation of Plasmodium falciparum line HB3 (AID 1886); conditions: Potency: Plasmodium falciparum HB3 proliferation inhibition; series mostly up to 28.7 µM;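 note: parasites grown with compound for 72 h before SYBR Green readout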; note: potency is the fitted concentration of half-maximal effect
[15] = molecular target: RecQ-like DNA helicase BLM (Homo sapiens) (UniProt P54132); test: qHTS Validation Assay for Inhibitors of Bloom's syndrome helicase (BLM) (AID 2364); conditions: BLM helicase DNA unwinding, fluorescence, in vitro; series mostly up to 57.1 µM
Sequence of RecQ-like DNA helicase BLM (Homo sapiens) (P54132 whole entry, looked up): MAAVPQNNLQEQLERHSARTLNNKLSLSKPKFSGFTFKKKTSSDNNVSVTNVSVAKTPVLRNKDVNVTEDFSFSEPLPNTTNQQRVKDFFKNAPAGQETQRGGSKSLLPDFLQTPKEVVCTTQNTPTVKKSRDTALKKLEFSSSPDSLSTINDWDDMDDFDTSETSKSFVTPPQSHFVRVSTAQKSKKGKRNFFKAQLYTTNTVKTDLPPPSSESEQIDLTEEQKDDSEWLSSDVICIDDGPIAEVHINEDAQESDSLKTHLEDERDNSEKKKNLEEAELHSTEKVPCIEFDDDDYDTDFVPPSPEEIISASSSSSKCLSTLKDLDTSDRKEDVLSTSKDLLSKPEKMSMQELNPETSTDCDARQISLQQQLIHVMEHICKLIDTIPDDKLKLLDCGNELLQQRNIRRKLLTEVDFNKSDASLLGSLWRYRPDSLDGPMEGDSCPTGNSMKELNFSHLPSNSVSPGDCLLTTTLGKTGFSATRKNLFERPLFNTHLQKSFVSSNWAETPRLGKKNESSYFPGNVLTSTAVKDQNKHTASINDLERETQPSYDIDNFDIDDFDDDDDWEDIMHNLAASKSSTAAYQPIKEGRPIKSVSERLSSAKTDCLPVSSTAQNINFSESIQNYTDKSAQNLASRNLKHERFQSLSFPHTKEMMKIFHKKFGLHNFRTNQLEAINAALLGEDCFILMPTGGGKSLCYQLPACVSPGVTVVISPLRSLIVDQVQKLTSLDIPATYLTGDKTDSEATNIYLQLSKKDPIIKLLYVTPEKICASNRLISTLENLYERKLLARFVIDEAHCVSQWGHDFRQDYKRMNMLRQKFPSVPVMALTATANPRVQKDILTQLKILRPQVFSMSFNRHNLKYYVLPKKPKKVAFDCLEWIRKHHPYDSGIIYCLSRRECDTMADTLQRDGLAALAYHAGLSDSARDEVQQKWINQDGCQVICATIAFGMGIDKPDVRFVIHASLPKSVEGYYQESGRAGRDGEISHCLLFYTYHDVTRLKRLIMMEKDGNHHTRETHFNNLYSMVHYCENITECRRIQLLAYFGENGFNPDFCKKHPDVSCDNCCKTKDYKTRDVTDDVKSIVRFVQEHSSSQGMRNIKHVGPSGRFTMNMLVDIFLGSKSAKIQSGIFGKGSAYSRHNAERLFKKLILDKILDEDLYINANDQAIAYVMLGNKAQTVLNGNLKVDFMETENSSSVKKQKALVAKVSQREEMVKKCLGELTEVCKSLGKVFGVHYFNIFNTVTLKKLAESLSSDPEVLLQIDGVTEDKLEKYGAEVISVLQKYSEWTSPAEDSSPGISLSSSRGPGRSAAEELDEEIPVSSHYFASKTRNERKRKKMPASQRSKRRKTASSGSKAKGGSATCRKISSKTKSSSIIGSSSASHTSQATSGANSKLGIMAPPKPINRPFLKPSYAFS
In short: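 50 nM BLM preincubated 15 min at room temperature with compound in pH 8.0 Tris buffer containing 2.5 ug/ml poly(dI-dC); started with 200 nM TAMRA/BHQ-2 forked duplex and 2 mM ATP (final). Unwinding read as TAMRA fluorescence increase, two reads 2 h apart.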

[16] = qHTS for differential inhibitors of proliferation of Plasmodium falciparum line W2 (AID 1883); conditions: Potency: Plasmodium falciparum W2 proliferation inhibition; series mostly up to 28.7 µM;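 note: parasites grown with compound for 72 h before lysis and staining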; note: potency is the fitted concentration of half-maximal effect
[17] = Counterscreen for APE1 Inhibitors: Fluorescent Dye Displacement Validation Assay (AID 1707); conditions: fluorescent dye displacement from DNA; series mostly up to 57.1 µM
In short: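 Compounds are scored by their ability to displace Thiazole Orange (250 nM) from a 50 nM TAMRA-tagged duplex bearing a tetrahydrofuran abasic site. Buffer is 50 mM Tris-HCl pH7.5, 50mM NaCl, 2 mM MgCl2, 0.01% Tween-20.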

[18] = measured here: cell count channel max response
[19] = measured here: lipid channel max response

| SMILES | activity change, negative = inhibition [1] | max response [1, 18] | max response [1, 19] | Potency [2] | Potency [3] | Potency [4] | Potency [5] | Potency [6] | Potency [7] | outcome [8] | Potency [9] | Potency [10] | outcome [11] | Potency [12] | Potency [13] | Potency [14] | Potency [15] | Potency [16] | Potency [17] |
| --- | --- | --- | --- | --- | --- | --- | --- | --- | --- | --- | --- | --- | --- | --- | --- | --- | --- | --- | --- |
| COc1cc2c(CCNC(C)=O)c[nH]c2cc1Cl | -11.4% (inactive) | -19% | -30.9% | inactive | inactive | inactive | inactive | inactive | inactive | inactive | inactive | inactive | inactive | inactive | – | – | – | – | – |
| COc1cc(OC)c(/C=C2/C(=O)Nc3ccccc32)c(OC)c1 | -1.27% (inactive) | 30.4% | 28.6% | inactive | – | – | – | inactive | inactive | – | – | inactive | – | inactive | – | – | – | – | – |
| CN(C)CCC(c1ccc(Cl)cc1)c1ccccn1 (configuration not stated) | 1.75% (inactive) | 45.4% | 46% | inactive | – | – | – | inactive | – | – | inactive | inactive | inactive | inactive | inactive | inactive | inactive | – | – |
| CC1(C)CCC=[N+]1[O-] | 0.483% (inactive) | -28.1% | -25.6% | inactive | inactive | inactive | inactive | inactive | inactive | inactive | inactive | inactive | inactive | inactive | inactive | inactive | – | inactive | – |
| O=C(O)CCCC[C@@H]1CCSS1 | -3.03% (inactive) | -26.8% | -29% | inactive | inactive | inactive | inactive | inactive | inactive | – | inactive | inactive | inactive | inactive | – | inactive | – | inactive | inactive |
| CC1CN(S(=O)(=O)c2cccc3cnccc23)CCN1 (configuration not stated) | 1.97% (inactive) | 5.7% | 7.5% | inactive | – | 11.2 µM (active) | inactive | inactive | inactive | inactive | inactive | inactive | inactive | inactive | inactive | inactive | inactive | 7.94 µM (active) | – |
| NC(N)=NC(=O)c1nc(Cl)c(N2CCCCCC2)nc1N | -1.28% (inactive) and 0.178% (inactive) | 5.25% and -33% | 6.67% and -33.1% | inactive | 8.91 µM (active) | 12.6 µM (active) | 4.47 µM (active) | 7.94 µM (active) | – | – | – | inactive | inactive | inactive | – | 7.94 µM (active) | inactive | 2.82 µM (active) | inactive |
| CCCCCCCCCCCCCCCC(=O)OC(CC(=O)O)C[N+](C)(C)C (configuration not stated) | -1.01% (inactive) | 29% | 25.7% | inactive | inactive | inactive | – | inactive | inactive | inactive | – | inactive | inactive | inactive | – | inactive | – | – | – |
